From PubChem BioAssay (Tox21)
Inconclusive results are not listed. Active and inactive are the calls of the source. Unless noted, calls come from the whole dose curve; as a rule, active = well fitted curve in the direction sought with a large enough effect in the repeat runs; inconclusive = weak or mixed curves; inactive = no such curve, though single readings can be large; an effect the other way counts as inactive or inconclusive.

Tests used:
[1] = qHTS assay to identify small molecule agonists of the vitamin D receptor (VDR) signaling pathway - cell viability counter screen (AID 743224); note: series mostly up to about 63 µM; nearly all actives have a fitted effect of over 50% in size
Summary of the method: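 VDR-bla cells were preincubated 4 h at 37C/5% CO2, then exposed to compounds for 16 h. After the 2 h room-temperature bla FRET read, CellTiter-Glo was added to the same wells and luminescence read after 30 min.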

[2] = qHTS assay to identify small molecule antagonists of the vitamin D receptor (VDR) signaling pathway - cell viability counter screen (AID 743225); note: nearly all actives have a fitted effect of over 50% in size
Summary of the method: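 Luminescent cell viability (CellTiter-Glo) in VDR-bla HEK 293T cells after 16 h compound exposure at 37C in the presence of 3 nM final 1-alpha,25-dihydroxy vitamin D3.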

[3] = qHTS assay to identify small molecule agonists of the NFkB signaling pathway (AID 1159509; active = well fitted curve in the direction sought with a large enough effect in the signal ratio in the repeat runs, not every such curve was filed as active; the % refers to the signal ratio; note: series mostly up to about 61 µM)
Summary of the method: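 After overnight attachment, reporter cells received test compounds, DMSO or positive controls and were incubated 5 hr at 37 C. FRET substrate was then added for 1.5 hr at room temperature before dual-emission fluorescence reading.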

[4] = qHTS assay to identify small molecule agonists of the NFkB signaling pathway - cell viability counter screen (AID 1159515; calls by dose curve; note: series mostly up to about 61 µM; nearly all actives have a fitted effect of over 55% in size)
Summary of the method: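 NFkB-bla ME-180 cells, 2,000/well, were plated overnight at 37 C, 5% CO2, then exposed to compounds in DMSO for 5 hr. After the bla FRET read, CellTiter-Glo was added to the same wells; luminescence was read after 30 min at room temperature.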

[5] = qHTS assay to identify small molecule agonists of the endoplasmic reticulum stress response signaling pathway (AID 1159516; active = well fitted activation curve with a large enough effect in the signal ratio in the repeat runs, not every such curve was filed as active; the % refers to the signal ratio)
Summary of the method: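 CellSensor ESRE-bla HeLa cells, carrying a beta-lactamase reporter driven by the ER stress response element, were plated overnight and exposed to compounds for 5 hr at 37 C. Reporter activity was read as FRET substrate fluorescence after 2 hr at room temperature.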

[6] = qHTS assay to identify small molecule agonists of the endoplasmic reticulum stress response signaling pathway - cell viability counter screen (AID 1159517; calls by dose curve; note: series mostly up to about 61 µM; nearly all actives have a fitted effect of over 50% in size)
Summary of the method: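 Counter-screen wells were identical to the reporter wells. Cells were plated at 1,500 per well and dosed for 5 hr, then read for luminescence 30 min after CellTiter-Glo addition.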

[7] = qHTS assay to identify small molecule antagonists of the retinoid-related orphan receptor gamma (ROR-gamma) signaling pathway - cell viability counter screen (AID 1159520); note: nearly all actives have a fitted effect of over 50% in size
Summary of the method: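 Tet-on ROR gamma CHO cells were given compounds for 2 hr, then doxycycline hyclate at 1 uM final, and incubated 16 hr at 37 C. Viability was measured as ATP content by CellTiter-Glo luminescence.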

[8] = biological target: Nuclear receptor ROR-gamma (Homo sapiens) (UniProt P51449); assay: qHTS assay to identify small molecule antagonists of the retinoid-related orphan receptor gamma (ROR-gamma) signaling pathway (AID 1159521)
Summary of the method: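 CHO cells expressing RORγ under a TET-on promoter, luciferase under RORE control. Dox 1 uM final, 16 h; compounds added 2 h prior. Luminescence decrease measured.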

[9] = qHTS assay to identify small molecule agonists of the AP-1 signaling pathway - cell viability counter screen (AID 1159525; calls by dose curve; note: nearly all actives have a fitted effect of over 55% in size)
Summary of the method: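 AP-1-bla ME-180 cells in Opti-MEM with 0.5% dialyzed FBS, compound exposure 5 h at 37 C in 15-point titration. Viability read in the same wells as ATP content by CellTiter-Glo luminescence, normalised to tetra-n-octylammonium bromide and DMSO controls.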

[10] = qHTS assay to identify small molecule agonists of the AP-1 signaling pathway (AID 1159526; calls by dose curve)
[11] = biological target: Retinoic acid receptor RXR-alpha (Homo sapiens) (UniProt P19793); assay: qHTS assay to identify small molecule agonists of the RXR signaling pathway (AID 1159527; calls by dose curve; note: nearly all actives have a fitted effect of over 35% in size)
Summary of the method: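 Beta-lactamase reporter assay, agonist format. Engineered HEK 293T line, charcoal-stripped FBS at 2%, overnight (16 hr) exposure, fluorescence at 460 and 530 nm after 405 nm excitation.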

[12] = qHTS assay to identify small molecule agonists of the RXR signaling pathway - cell viability counter screen (AID 1159529)
Summary of the method: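 Same-well viability check after the LiveBLAzer FRET read: CellTiter-Glo added, luminescence measured after 30 min at room temperature. Reporter HEK 293T cells had been treated with compounds for 16 hr following a 5 hr preincubation.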

[13] = qHTS assay to identify small molecule antagonists of the retinoid acid receptor (RAR) signaling pathway - cell viability counter screen (AID 1159551); note: nearly all actives have a fitted effect of over 35% in size
Summary of the method: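 C3RL4 cells were seeded overnight at 37 C, then treated with compounds plus 1 uM (final) retinol for 6 h at 37 C. Viability was read as ATP by CellTiter-Glo luminescence after 30 min at room temperature.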

[14] = qHTS assay to identify small molecule antagonists of the retinoic acid receptor (RAR) signaling pathway (AID 1159552; note: nearly all actives have a fitted effect of over 50% in size)
Summary of the method: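 Readout: luciferase luminescence, 30 min post-reagent at RT. Setup: C3RL4 RARE reporter cells, compounds plus retinol 1 uM final, 6 hr incubation at 37 C and 5% CO2.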

[15] = qHTS assay to identify small molecule agonists of the retinoic acid receptor (RAR) signaling pathway (AID 1159553)
Summary of the method: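 C3RL4 cells carrying a RARE luciferase reporter were plated overnight at 37 C, then exposed to compounds in DMSO for 6 hr at 37 C and 5% CO2. Luminescence was read 30 min after luciferase reagent addition at room temperature.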

[16] = qHTS assay to identify small molecule antagonists of the estrogen related receptor (ERR) signaling pathway - cell viability counter screen (AID 1224818);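 note: series mostly up to about 46 µM; viability measured after 17.5 h of compound exposure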
Summary of the method: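 ERR reporter cells plated 6 h at 37 C/5% CO2, then compounds in DMSO pin-transferred and incubated 17.5 h at 37 C. Viability read as CellTiter-Fluor fluorescence after 30 min at 37 C.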

[17] = qHTS assay to identify small molecule antagonists of the estrogen related receptor (ERR) signaling pathway (AID 1224819)
Summary of the method: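 ERR reporter cells were plated at 2,000 cells/well and left 6 h at 37 C/5% CO2 before pin-tool transfer of compounds in DMSO. After 18 h at 37 C, One-Glo was added and luminescence was read 30 min later at room temperature.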

[18] = qHTS assay to identify small molecule agonists of the estrogen related receptor (ERR) signaling pathway (AID 1224820)
Summary of the method: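 Quantitative HTS of the LOPAC library used NTP ERR reporter cells treated 18 h at 37 C. Signal is luminescence after One-Glo addition and a 30 min room-temperature incubation.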

[19] = qHTS assay to identify small molecule antagonists of the estrogen related receptor signaling pathway with the pleiotropic PPARgamma coactivator (PGC) cell viability counter screen (AID 1224822; note: series mostly up to about 46 µM)
Summary of the method: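 PGC/ERR cells were seeded at 2,000 cells/well, rested 6 h at 37 C/5% CO2, then given compounds in DMSO by pin tool and incubated 17.5 h at 37 C. Viability came from CellTiter-Fluor fluorescence after 30 min.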

Measured: Potency

Sequence of Retinoic acid receptor RXR-alpha (Homo sapiens) (P19793 whole entry, looked up): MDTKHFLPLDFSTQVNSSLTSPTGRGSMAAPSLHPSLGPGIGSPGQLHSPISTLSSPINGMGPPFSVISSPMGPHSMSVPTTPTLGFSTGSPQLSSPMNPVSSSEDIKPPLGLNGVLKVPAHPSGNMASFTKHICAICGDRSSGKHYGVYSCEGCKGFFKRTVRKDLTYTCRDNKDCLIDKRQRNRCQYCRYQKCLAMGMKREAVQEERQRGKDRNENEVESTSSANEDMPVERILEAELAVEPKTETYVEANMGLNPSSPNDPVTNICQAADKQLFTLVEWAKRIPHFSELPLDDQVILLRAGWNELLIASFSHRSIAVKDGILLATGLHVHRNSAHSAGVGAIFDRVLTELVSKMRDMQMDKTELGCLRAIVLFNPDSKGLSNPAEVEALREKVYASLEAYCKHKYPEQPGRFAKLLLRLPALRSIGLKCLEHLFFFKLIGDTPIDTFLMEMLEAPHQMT

O=C(Cl)c1ccccc1
not listed: [16] | [17] | [18] | [19]
inactive: all other assays above

CNC(=O)NC(O)C(Cl)(Cl)Cl (stereo unspecified)
not listed: [16] | [17] | [18] | [19]
inactive: all other assays above

C=C1CC[C@@]2(O)[C@H]3Cc4ccc(O)c5c4[C@@]2(CCN3CC2CC2)[C@H]1O5
not listed: [1] | [16] | [17] | [18] | [19]
inactive: all other assays above

c1cncc([C@@H]2CCCCN2)c1
not listed: [2] | [15] | [16] | [17] | [18] | [19]
inactive: all other assays above

CCOC(=O)N(C)N=O
not listed: [1] | [16] | [17] | [18] | [19]
inactive: all other assays above

O=C(Cl)/C=C/C(=O)Cl
not listed: [2] | [15] | [16] | [17] | [18] | [19]
inactive: all other assays above

CCN[C@@H](C)Cc1cccc(C(F)(F)F)c1
not listed: [16] | [17] | [18] | [19]
inactive: all other assays above

CN(C)CCN(C)C
not listed: [2] | [15] | [16] | [17] | [18] | [19]
inactive: all other assays above

CCC(=O)c1ccc(Cl)cc1
not listed: [16] | [17] | [18] | [19]
inactive: all other assays above

O=[N+]([O-])c1cccc(CCl)c1
not listed: [2] | [15] | [16] | [17] | [18] | [19]
inactive: all other assays above

C#CC(C)(C)O
not listed: [1] | [16] | [17] | [18] | [19]
inactive: all other assays above

CCC(C)C(C)(COC(N)=O)COC(N)=O (stereo unspecified)
not listed: [16] | [17] | [18] | [19]
inactive: all other assays above

N=C(N)[Se]
not listed: [1] | [16] | [17] | [18] | [19]
inactive: all other assays above

CN1C(=O)COc2c(C(=O)NC3CN4CCC3CC4)cc(Cl)cc21 (stereo unspecified)
not listed: [16] | [17] | [18] | [19]
inactive: all other assays above

ClCOCCl
not listed: [1] | [16] | [17] | [18] | [19]
inactive: all other assays above

CC(C)(C1CCC(O)CC1)C1CCC(O)CC1 (stereo unspecified)
not listed: [16] | [17] | [18] | [19]
inactive: all other assays above

CC1=C2[C@H]3OC(=O)[C@@H](C)[C@@H]3CC[C@@]2(C)C=CC1=O
not listed: [15] | [16] | [17] | [18] | [19]
inactive: all other assays above

Cc1ccc(S(=O)(=O)N[C@@H](CCCCN)C(=O)CCl)cc1
not listed: [2] | [14]
inactive: all other assays above

C/C=C/CC#N
not listed: [15] | [16] | [17] | [18] | [19]
inactive: all other assays above

O=C1CCCCC1Cl (stereo unspecified)
not listed: [15] | [16] | [17] | [18] | [19]
inactive: all other assays above
